From PubChem BioAssay AID1508600 (Functional Genomics Laboratory (NCATS/FGL), 2020)
Among all 53,000 sequences or so, about 3,700 (7%) were called active. This is one part of a sample in which actives are shown more often than they occur. Unmarked numbers belong to inactive results.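 The calls were made as follows: active = gene knockdowns whose robust z-score for IL-1 alpha signal is at least 2 or at most -2, so actives lie on both sides; inactive = the rest.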

assay: Components of the Cytosolic LPS Sensing Pathway: Gene Identification via Genome-wide siRNA Screen; conditions: RAW264.7 macrophages, IL-1a HTRF, actives lie on both sides, screened at 100 nM (by protocol), cells primed 5 h with Pam3CSK4 first;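 also: robust z of the log signal after scaling to non-targeting control siRNA wells of the plate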
Procedure, shortened: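 Using IL-1a HTRF as read-out, the screen measured release from RAW264.7 cells after 48h siRNA knockdown (100 nM), 5 h Pam3CSK4 priming and 24 h cytosolic LipidA. Values were expressed relative to negative-control wells as robust z-scores.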

Sequence | z-score
CCAUUAUGGGAGGAAGAUUTT against Clvs2 | 0.969
GGAGAAAUGCCAUUGCGUCTT against Wnt3 | 0.169
GCACUUCUUUGUGCAAAGCTT against Shfl | -0.311
GGUCACUUCCUUAAUUUUATT against Disc1 | -1.62
GGCCAGACAAAUGAUGCCATT against Slc25a30 | -3.04 (active)
GGAACUUCCCUAUAGUGAATT against Hdac3 | -1.52
CGAUAAUGAAAGUGACCAUTT against Uri1 | -0.0814
GGUCUACUGGCGUAAUUACTT against Vsig4 | -0.365
GCUUUCCUAGACAAUCUAUTT against Arhgap19 | 0.0654
GGAAUGAGGUUUGUAGACUTT against Arsg | -0.765
CCUUUAGGUACCACGAGUGTT against Large2 | -0.965
GGAACACAAAGGUAAGAAATT against Raf1 | 0.0798
CCCAACUUAAAAGUACGUUTT against Hdac5 | 0.83
GGAAUAGUAACUCUUUCUCTT against Ehbp1l1 | -0.0157
GCAUCUCUCUACCAUUGACTT against Frmd8 | 0.538
GGGAGAAGAAUUUGAACAGTT against Ak1 | 0.557
GGUUUAUAUCCGUACACCUTT against Sp2 | 1.97
CGGCACCAGUGUUCUAUUGTT against Ddi2 | 1.91
GCAUUCAGUUGGGACAGUATT against Hsh2d | 0.443
GCUUGGAUUGAGCUUUACATT against Pid1 | 3.53 (active)
GGACAGCACAAUUACCUUUTT against Nr3c1 | -0.299
GGCCCAACCUUGGAUCUUUTT against Nudt22 | 0.751

Sequence | z-score
GCUUAUAUGGCCUGAGAGATT against Tmem199 | -0.74
GGGCUUUGCUGUCUAUGCATT against Dmwd | -0.617
GGUCUCGAAUGUAUGGUGCTT against Bicc1 | 1.14
GGAACUUCAUUGAACUAUGTT against Trmt2b | -0.363
GGUGUCACGACAAACAUUCTT against Fam83h | -1.6
GGUAGUGAAAAUGAAGAGUTT against Gtf2h1 | 0.892
GGCGGUUUCACCUAUACAATT against Rspo4 | 0.821
GGCAGAUUACUCUGAAUGATT against Prdx4 | 0.326
GGCAGAUUCAGAAUUGUCUTT against Il17a | -2.58 (active)
GCAAAACCAAGUGAAUGUGTT against Plac1 | -0.774
GGACUUUACAAUAAAACAGTT against Dkk4 | -2.2 (active)
GGUCAGCGAACCACGAUAATT against Olfr314 | -0.792
GGAACAGCCUAUGUGGUCUTT against Sf3b6 | -2.17 (active)
GGUGUCAUGAUGGAGCUGATT against Crygc | 0.862
GGUGAUCCUCAUAUUGGCCTT against Npy2r | -0.521
GGAAUGGAUCCUGAUGAUATT against Spcs2 | -0.877
CCUUGUUUGAAUAACGAACTT against 5830427D03Rik | -1.73
GCAGAUUAGCUUCGUCAACTT against Top2a | -0.588
GGUCUGAUACCUCAUUCCATT against Il22ra2 | -1.21
GGAUGUAACAUUUCUUCAATT against Rmi1 | 0.567
GGCCUGCGUUCAGAAGAGUTT against Wrn | 3.46 (active)
GGUAAUUCAGUCUUAUACATT against Pcdhb21 | 3.2 (active)

Sequence | z-score
AGUUCCAGGCGCAGAAACCTT against D8Ertd738e | 1.46
GGCAAGAAACAGUCAUAAGTT against Eps8l3 | 0.404
CCCAGCACAUGCUAUCUCUTT against Zbtb21 | -2.6 (active)
CCGUUCCAUCAUUAAGACCTT against Tssk2 | 0.359
GGAGAGCUGGAACAAUAGCTT against Bcl2l2 | 2.26 (active)
GGUGAAAUCCAGGAGUUUUTT against Rnd3 | 2.02 (active)
GGCAAACAUUUCAAAUACATT against Tgm4 | 2.12 (active)
GGUGGACUACUCACGAUUCTT against Kcnj4 | 0.867
GGAGGUAAAGGAAAACUCUTT against Fmo1 | 0.27
GGCAGAAGCAGAUAUUAGATT against Rbmxl1 | 2.23 (active)
UCAACUGCUUAGAGCAUGUTT against Tmem259 | 0.653
GGCUGUCAGAACCAACUACTT against Tshb | 0.214
GGAAGACAUACUGUUGAAATT against Mettl23 | -0.147
GCUUGACUUUGAAAGUCCATT against Gm11733 | -1.54
CCUGGCACUCAUAGUAUACTT against Tm6sf2 | -2.33 (active)
GCUGAACUGUCUCAGCUCATT against Tmem81 | 2.06 (active)
GGUACUUUAUAGGAACAGUTT against Zbtb41 | -0.973
GCUAAGUGCUCGAAUCCGATT against Cnppd1 | -0.326
GCAGCAUUGACUGAAGAUCTT against Lce1m | -0.316
GGAAAAGAGAAGAAGGCACTT against Taf6 | 0.654
GGUCAUACAUUUGUCAUCATT against Bend7 | -0.336
CCAUAUCGAGUACCUCCAATT against Rtn4rl1 | -0.522

Sequence | z-score
CCUGGUACAUCUCUGUUACTT against Olfr449 | 1.53
GGUGGUCUGAGAAAUACUCTT against Czib | 2.06 (active)
GGUGAAGUCACUAAUCUUUTT against Prpf19 | 1.12
GGAGAACAACAGUAAUUACTT against Reps2 | -1.28
GGUUUUUCUGUCAAGUGCUTT against Lgr5 | -0.303
GCAACCUCAUACCAAAGAGTT against Zfyve26 | 0.211
GCUAACUGAGCUGCCGGAATT against Lrrn3 | 0.264
GGUUUGAUGACAAAUACACTT against Spcs2 | 1.6
GGACUACAUGCUCACGUUATT against Ccm2 | 2.07 (active)
GGAGAAAAGUACCAAGAUGTT against Ifi27l2b | -1.15
GGAAGAAGAUAAAGAGAAATT against Gtf2a1 | 1.09
GGUAUUGUGGCCAGUAUUUTT against Ptdss2 | 0.185
GGCCUUCUAUUUUGUCAAUTT against Limd1 | 0.403
GGAUAUGGGAAUGAAAGCATT against Nyap2 | -2.21 (active)
GGAUAUCAACAGAUACAUCTT against Serpina12 | -0.493
GCAGUGUCUAGGACAGUCATT against Pdcd5 | 0.0243
GGUCCAUUGGGAGUUUGAGTT against Slc2a6 | 3.14 (active)
CCCGAGAAUACACCAUCAATT against Rpl31 | 0.347
GGCAGUGCUGGCAACAAAUTT against Hsd3b5 | -0.884
GCCUUUCAUACAUUCAACATT against Olfr313 | -1.49
CGCUUCAUGACUUCUGAAUTT against Ppp1r32 | 0.0722
GCCACGUUCCCUUGAUCAUTT against Mx2 | 1.4

Sequence | z-score
GGAUCACUAACUUUUCCAATT against Trpc3 | 3.46 (active)
GACUUACUUGCAUCACUGATT against Vmn1r4 | -0.732
GCACUUUGGCAUAUUUUCATT against Slc6a15 | -0.391
GUCACUAUUAAGACACUUATT against Nudcd3 | 0.157
CCUAUGAGGAGGUACUAAATT against Itih1 | -0.0512
GGCAGCAAGUUUUUUAAUCTT against Cap1 | 0.464
CCCUUGCUAGUCCUUCUAUTT against Bora | -0.65
GGAAGAUAAAUGUCACAAATT against AA792892 | 0.392
GGAAGCAAUGAUCAAUUAUTT against Ppp2r3c | 0.752
CGUCCUGUCGCUGAUUAAATT against Tcl1 | 0.323
GGUAGCUGUUUAGGACAAUTT against Arl6ip5 | 3.79 (active)
GCAUUGUCAUGAUACAACATT against Fem1b | 0.793
GGUGAUGCCACUAGUGAAGTT against Scx | -0.123
GGCAAGUUGACCGUGUUUUTT against Dtnb | -0.307
GGACUCAAAACCAUUUACATT against Dram1 | -1.13
CGUCUAGGAAGGAAACAGGTT against Stk32a | -1.54
GGACUAUGUGGCCCAGUGUTT against Nat8f5 | -1.11
GGUUGGAGUUAUAGAUUUUTT against Rufy3 | 1.42
GGAAGAGGAAGAAAAAAAGTT against Iqcf4 | -0.411
GGUCGACAGAUCAAGCCUUTT against Psmb3 | -2.18 (active)
